The values below come from PubChem BioAssay AID977607 (Broad Institute, 2014).

SMILES strings stand for the structures. Out of some 1,500 compounds screened, about 460 (31%) were called active. About 1% were inconclusive and are not listed.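 How the source made its calls: active means curve reaches 40% activation over neutral controls at an AC40 no higher than the top valid tested concentration; inconclusive means no clear call, values can overlap the other calls; inactive means signal moving opposite to the expected increase, and the rest.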 Not all results are given here. Potency and affinity values are given separately.

The assay is described as follows: GLuc-reported insulin release enhancers, glucose-stimulated beta cells – cell-based, INS-1E, Gaussia luciferase, luminescence, cherry-pick, set 2, dose response (AID 977607).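 Further: 0% = median of the plate neutral control wells.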 As to conditions: INS-1E GLuc insulin secretion reporter, 2-3 h, active compounds read high; at 35 µM, 100% = signal doubled over neutral wells unless noted.
As to `CSc1ccc(/C=N/N(C)S(=O)(=O)c2ccc(C)cc2)cc1`, the max activation was -22.1% (inactive).

As to `Cc1ccc(S(=O)(=O)/N=C2\CN(C)C(=O)N2C)cc1`, the max activation is -21.8% [at 3.8 µM, 100% = signal doubled over neutral wells] (inactive).

On to `CCCc1nc(-c2cc3cc(C)ccc3[nH]c2=O)no1`, for which the max activation is -13.2% [at 1.2 µM, 100% = signal doubled over neutral wells] (inactive).

Consider `O=C(O)c1c(NC(=O)N2CCOCC2)sc2c1CCCC2`, for which the max activation was -10.1% [at 0.0016 µM, 100% = signal doubled over neutral wells] (inactive).

On to `CCOC(=O)c1c(N)c(C#N)c2n1CCCC2`, for which the max activation is -17% [at 0.0016 µM, 100% = signal doubled over neutral wells] (inactive).

Consider `CCOc1ccc(C(=O)NCC(=O)OCCN2C(=O)c3ccccc3C2=O)cc1OCC`, for which the max activation was -25.4% [at 0.135 µM, 100% = signal doubled over neutral wells] (inactive).

`O=S(=O)(NCC1CCCO1)c1ccc(Cl)nc1` (stereo unspecified): the max activation was -19.6% [at 3.8 µM, 100% = signal doubled over neutral wells] (inactive).

For the compound `Cc1noc(C)c1S(=O)(=O)NC(=O)C1(C)CCN1C(=O)C1(c2ccc(Cl)cc2)CCC1` (stereo unspecified), the max activation is -18.9% [at 0.135 µM, 100% = signal doubled over neutral wells] (inactive).

Take `CC1(C(=O)N2CCCCC2)CCN1C(=O)C1(c2ccccc2)CC1` (stereo unspecified): the max activation is -16.5% [at 0.046 µM, 100% = signal doubled over neutral wells] (inactive).

Regarding `CCCCNC(=O)C1(C)CCN1C(=O)c1cc2ccccc2s1` (stereo unspecified), the max activation is -22.6% [at 3.8 µM, 100% = signal doubled over neutral wells] (inactive).

With `CCSc1ncnc2c(C#N)c3n(c12)CCCCC3`, the max activation was -11.2% [at 0.005 µM, 100% = signal doubled over neutral wells] (inactive).

Take `Cc1cc(=O)[nH]c2c1c(C)nn2C1CCCC1`: the max activation was -15.7% [at 1.2 µM, 100% = signal doubled over neutral wells] (inactive).

In the case of `CCCCOc1ccc(-c2nnn(CC(=O)c3c[nH]c4ccccc34)n2)cc1`, the max activation is -22.5% (inactive).

In the case of `CCN1CCN(c2ccc(S(=O)(=O)N3CCCCC3)cc2NC(=O)c2cc3ccccc3o2)CC1`, the max activation is -44.3% (inactive).

As for `Cc1cccc(C)c1NC(=O)C1c2ccccc2Oc2ccccc21`, the max activation was 22.9% (inactive).

As to `CCCCOC(=O)c1cc(-c2ccc(/C=N/n3cnnc3)o2)ccc1Cl`, the max activation was 9.8% [at 1.2 µM, 100% = signal doubled over neutral wells] (inactive).

For the compound `O=C(CNC(=O)c1ccco1)N/N=C/c1ccc(C(=O)O)cc1`, the max activation was 52.9% [at 11 µM, 100% = signal doubled over neutral wells] (inactive).

Regarding `O=C(c1ccc2c(c1)OCO2)N1CCc2ccccc2C1`, the max activation is 14.5% (inactive).

For the compound `O=C(CCN1CCOCC1)c1ccc(N2CCCCC2)cc1`, the max activation is -35% [at 3.8 µM, 100% = signal doubled over neutral wells] (inactive).

In the case of `CC(=O)NC1C(=O)N(CCN2CCOCC2)c2ccc(Br)cc21` (stereo unspecified), the max activation was -15.1% [at 3.8 µM, 100% = signal doubled over neutral wells] (inactive).

As for `CC(C)Oc1ccc(C(=O)CCN2CCOCC2)cc1`, the max activation was -16% (inactive).

With `CC1(c2ccc(OC(F)F)cc2)NC(=O)N(CC(=O)Nc2cccc(S(N)(=O)=O)c2)C1=O` (stereo unspecified), the max activation is -16.7% (inactive).

For `C=CCN(CC=C)S(=O)(=O)c1ccc(C(=O)Nc2sc3c(c2C(N)=O)CCCCC3)cc1`, the max activation was -33.8% [at 3.8 µM, 100% = signal doubled over neutral wells] (inactive).

Turning to `C[C@H](O)[C@@H]1CN2CCc3ccc(-c4ccc5c(c4)OCO5)cc3[C@@H]2C[C@@H]1N(C)C(=O)c1cccc(Cl)c1`, the max activation is 18.9% [at 0.42 µM, 100% = signal doubled over neutral wells] (inactive).

For `CC(C(=O)N1CCC(C(N)=O)CC1)N(c1ccc(Oc2ccccc2)cc1)S(C)(=O)=O` (stereo unspecified), the max activation was 28.2% [at 0.42 µM, 100% = signal doubled over neutral wells] (inactive).

In the case of `COc1ccc(CCNC(=O)CCc2ccccc2)cc1OC`, the max activation is -19.6% [at 0.42 µM, 100% = signal doubled over neutral wells] (inactive).

Consider `COc1ccc(CCNC(=O)CCc2ccccc2O)cc1OC`, for which the max activation is -17.8% [at 0.005 µM, 100% = signal doubled over neutral wells] (inactive).

As to `CC(=O)NCCNC(=O)CNC(=O)c1ccc(Cl)cc1`, the max activation was -16.4% [at 0.0016 µM, 100% = signal doubled over neutral wells] (inactive).

Consider `CCNc1nc(NC(C)CC)nc(ON=C(C)C)n1` (stereo unspecified), for which the max activation is 31.8% (inactive).

Take `COc1cccc2cc(-c3cc(=O)oc4cc(C)c(O)cc34)oc12`: the max activation was 15.9% [at 3.8 µM, 100% = signal doubled over neutral wells] (inactive).

As for `COCCN(CCOC)Cc1cc(=O)oc2cc(C)c(C)cc12`, the max activation was -22.4% [at 0.046 µM, 100% = signal doubled over neutral wells] (inactive).

With `O=C(NCCN1CCN(C(=O)c2ccccc2Cl)CC1)C(=O)NCc1ccccc1`, the max activation is 23.3% [at 0.005 µM, 100% = signal doubled over neutral wells] (inactive).

`CC(O)c1nc2ccc(Cc3ccc4nc(C(C)O)[nH]c4c3)cc2[nH]1` (stereo unspecified): the max activation was -15% [at 0.0016 µM, 100% = signal doubled over neutral wells] (inactive).

Regarding `CCNc1nc(NC(C)C)nc(N(C)C#N)n1`, the max activation was 18.9% (inactive).

Consider `O=C(NN=C1CCCC1)c1cc(-c2ccccc2)n[nH]1`, for which the max activation was -11.9% [at 1.2 µM, 100% = signal doubled over neutral wells] (inactive).

As for `COc1ccc(/C=N/NC(=O)c2cc(-c3ccc4c(c3)OCO4)n[nH]2)cc1OC`, the max activation was 26.5% [at 3.8 µM, 100% = signal doubled over neutral wells] (inactive).
